Test [1] deals with Retinoic acid receptor RXR-alpha (Homo sapiens) (UniProt P19793). Description: OT_NURR1_NURR1RXRa_0480: Odyssey Thera (OT) 8-hour HEK293T Protein Complementation Assay for Nurr1/retinoid X receptor (RXR) (AID 2283385; active = hit-call score of the fitted dose curve at least 0.9, where 1 is the maximum). In outline:
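Read-out: fluorescence from protein-fragment complementation between Nurr1 and RXRα in human HEK293T cells, 8 h after dosing. DMSO served as negative control; increased signal counted as activity.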

For test [2] the target is unchanged. Kind of test: OT_NURR1_NURR1RXRa_1440: Odyssey Thera (OT) 24-hour HEK293T Protein Complementation Assay for Nurr1/retinoid X receptor (RXR) (AID 2283386; active = hit-call score of the fitted dose curve at least 0.9, where 1 is the maximum). In outline:
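Fluorescence PCA read-out; HEK293T; 24 h post-dose; bait/prey fused to reporter fragments; gain-of-signal fit vs DMSO negative control.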

In test [3] the target is Peroxisome proliferator-activated receptor gamma (Homo sapiens) (UniProt P37231). Kind of test: OT_PPARg_PPARgSRC1_0480: Odyssey Thera (OT) 8-hour Protein-Complementation Assay for Peroxisome Proliferator-activated Receptor Gamma / SRC-1 Co-activator (AID 2283387; active = hit-call score of the fitted dose curve at least 0.9, where 1 is the maximum). In outline:
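HEK293T transiently transfected with PPARg and SRC-1 fused to Venus YFP fragments, compounds 8 h at 37C. Fixed, Draq5-stained cells imaged; nuclear/cytoplasmic 488 nm fluorescence ratio over at least 350 cells per image; gain fitted versus DMSO.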

Test [4] has the same target. Description: OT_PPARg_PPARgSRC1_1440: Odyssey Thera (OT) 24-hour Protein-Complementation Assay for Peroxisome Proliferator-activated Receptor Gamma/ SRC-1 Co-activator (AID 2283388; active = hit-call score of the fitted dose curve at least 0.9, where 1 is the maximum). In outline:
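HEK293T cells transiently transfected with PPARg and SRC-1 fused via (Gly4Ser)2 linker to split Venus YFP fragments (IFP1/IFP2) were dosed 24 h; fixed, Draq5-stained, imaged at 488/635 nm; nuclear/cytoplasmic fluorescence ratio scored versus DMSO baseline, gain-of-signal.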

Test [5] is described as follows: CEETOX_H295R_11DCORT: CeeTox H295R High-throughput Steroidogenesis Assay for 11-Deoxycortisol (11DCORT) (AID 2283432).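 As to AC50: 11-deoxycortisol secreted into the medium measured by LC-MS/MS.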 The following applies: actives raise or lower the signal. In outline: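 H295R cells prestimulated 48 h with 10 uM forskolin, then exposed 48 h to chemical in 0.1% DMSO. 11-Deoxycortisol in medium quantified by HPLC-MS/MS after MTBE extraction; bidirectional fit versus DMSO. MTT viability read in same wells.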

Test [6] is described as follows: CEETOX_H295R_OHPREG: CeeTox H295R High-throughput Steroidogenesis Assay for OH-Pregnenolone (OHPREG) (AID 2283434). Conditions: actives raise or lower the signal. In outline:
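Secreted 17alpha-hydroxypregnenolone measured by HPLC-MS/MS after liquid-liquid extraction. Human adrenal H295R cells received 48 h forskolin (10 uM) stimulation before 48 h chemical exposure at 0.1% final DMSO; MTT viability in same wells; bidirectional fit against DMSO.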

Test [7] can be described thus: CEETOX_H295R_OHPROG: CeeTox H295R High-throughput Steroidogenesis Assay for OH-Progesterone (OHPROG) (AID 2283435).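 As to AC50: 17alpha-hydroxyprogesterone secreted into medium measured by HPLC-MS/MS.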 The following applies: actives raise or lower the signal. In outline: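 HPLC-MS/MS quantification of 17alpha-hydroxyprogesterone secreted by H295R cells after 48 h chemical exposure, following 48 h 10 uM forskolin prestimulation. Gain or loss of signal fitted relative to DMSO. Viability checked by MTT in the same wells.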

Test [8] can be described thus: CEETOX_H295R_CORTIC: CeeTox H295R High-throughput Steroidogenesis Assay for Corticosterone (CORTIC) (AID 2283437). The following applies: actives raise or lower the signal. In outline: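 Medium corticosterone was quantified by tandem mass spectrometry following 48 hours of chemical exposure (0.1% DMSO) in human H295R cells previously stimulated 48 hours with 10 uM forskolin. Viability checked by MTT; chemicals diluted and retested when viability fell below 70%.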

Test [9] is described as follows: CEETOX_H295R_CORTISOL: CeeTox H295R High-throughput Steroidogenesis Assay for Cortisol (AID 2283438).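 Also: cortisol secreted into medium quantified by LC-MS/MS.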 Conditions: actives raise or lower the signal. In outline:
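Read-out: cortisol in culture medium by reverse-phase C18 HPLC with ESI-positive tandem MS, after MTBE liquid-liquid extraction. Cells: human adrenal H295R, forskolin-primed (10 uM, 48 h) before 48 h chemical exposure in 0.1% DMSO.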

Test [10] can be described thus: CEETOX_H295R_DOC: CeeTox H295R High-throughput Steroidogenesis Assay for DOC (AID 2283439). Conditions: actives raise or lower the signal. In outline: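 Human adrenocortical H295R cells, passages up to 10, received 10 uM forskolin for 48 h before chemical addition. After another 48 h exposure in 0.1% DMSO, secreted DOC was measured by LC-MS/MS, with gain or loss fitted against DMSO controls.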

Test [11] is described as follows: CEETOX_H295R_PROG: CeeTox H295R High-throughput Steroidogenesis Assay for Progesterone (PROG) (AID 2283442). Conditions: actives raise or lower the signal. In outline:
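H295R human adrenal cells were prestimulated with 10 uM forskolin for 48 h, then exposed to test chemical (0.1% DMSO final) for 48 h. Medium progesterone was MTBE-extracted and quantified by HPLC-MS/MS, with bidirectional fitting against DMSO.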

Read-out in test [12]: Tumor necrosis factor receptor superfamily member 6 (Homo sapiens) (UniProt P25445)
Description: LTEA_HepaRG_FAS: Life Technologies and Expression Analysis (LTEA) Assay for Fas cell surface death receptor (FAS) using HepaRG (AID 2283447). The following applies: mRNA level, 48 h; actives raise or lower the signal. In outline: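 FAS transcript level was measured by TaqMan qRT-PCR against three housekeeping genes after 48 h chemical exposure. Cells were HepaRG, 0.5% DMSO vehicle, with a top concentration of 100 uM and half-log dilutions over eight points, in duplicate.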

Read-out in test [13]: Fatty acid synthase (Homo sapiens) (UniProt P49327)
Kind of test: LTEA_HepaRG_FASN: Life Technologies and Expression Analysis (LTEA) Assay for Fatty Acid Synthase (FASN) using HepaRG (AID 2283448). The following applies: mRNA level, 48 h; actives raise or lower the signal. In outline: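 HepaRG, 48 h exposure, 8-pt half-log series top 100 uM, 0.5% DMSO vehicle, duplicates. Readout: FASN transcript by Fluidigm qRT-PCR; housekeeping-normalized; bidirectional curve fit vs DMSO baseline.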

Read-out in test [14]: Cyclin D2 (CCND2), CCND2 (gene 894)
Description: LTEA_HepaRG_CCND2: Life Technologies and Expression Analysis (LTEA) Assay for Cyclin D2 (CCND2) using HepaRG (AID 2283449). The following applies: mRNA level, 48 h; actives raise or lower the signal. In outline: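 CCND2 transcript levels, quantified by qRT-PCR and normalised to three housekeeping genes, were fitted bidirectionally against 0.5% DMSO. HepaRG cultures were dosed 48 h in duplicate with an 8-point half-log series up to 100 uM.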

Read-out in test [15]: Cyclin Dependent Kinase Inhibitor 1A (CDKN1A), CDKN1A (gene 1026)
Kind of test: LTEA_HepaRG_CDKN1A: Life Technologies and Expression Analysis (LTEA) Assay for Cyclin Dependent Kinase Inhibitor 1A (CDKN1A) using HepaRG (AID 2283450). Conditions: mRNA level, 48 h; actives raise or lower the signal. In outline:
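Differentiated human HepaRG cells, pre-cultured 48 h, were exposed in duplicate for 48 h in serum-free induction medium to eight half-log concentrations up to 100 uM (0.5% DMSO). CDKN1A mRNA was measured by qRT-PCR, normalized to ACTB/GAPDH/POLR2A, bidirectionally fitted versus DMSO.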

Read-out in test [16]: catalase (CAT), CAT (gene 847)
Description: LTEA_HepaRG_CAT: Life Technologies and Expression Analysis (LTEA) Assay for catalase (CAT) using HepaRG (AID 2283452). The following applies: mRNA level, 48 h; actives raise or lower the signal. In outline: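 Expression of CAT was quantified by TaqMan qRT-PCR with ACTB/GAPDH/POLR2A normalization after 48 h chemical exposure of HepaRG. Eight-point half-log series, top 100 uM, in 0.5% DMSO; gain or loss fitted against vehicle.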

Read-out in test [17]: Cyclin D1 (CCND1), CCND1 (gene 595)
Kind of test: LTEA_HepaRG_CCND1: Life Technologies and Expression Analysis (LTEA) Assay for Cyclin D1 (CCND1) using HepaRG (AID 2283451). The following applies: mRNA level, 48 h; actives raise or lower the signal. In outline: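 Differentiated human HepaRG cells in serum-free induction medium were exposed 48 h to eight half-log concentrations up to 100 uM in 0.5% DMSO; mRNA quantified by TaqMan qRT-PCR, normalized to ACTB, GAPDH, POLR2A, fitted bidirectionally versus DMSO.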

The nature of test [18]: CEETOX_H295R_ESTRADIOL: CeeTox H295R High-throughput Steroidogenesis Assay for Estradiol (AID 2283440).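 Also: estradiol secreted into medium quantified by LC-MS/MS after dansyl derivatisation.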 The following applies: actives raise or lower the signal. In outline: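 H295R adrenocortical cells were prestimulated with 10 uM forskolin for 48 h, then exposed to test chemical in 0.1% DMSO for 48 h. Medium estradiol was extracted with MTBE, dansyl-derivatized and quantified by HPLC-MS/MS; bidirectional fit versus DMSO.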

The nature of test [19]: CEETOX_H295R_ESTRONE: CeeTox H295R High-throughput Steroidogenesis Assay for Estrone (AID 2283441).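 Also: estrone secreted into medium measured by LC-MS/MS after dansyl derivatization.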 The following applies: actives raise or lower the signal. In outline: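 Forskolin-stimulated H295R cells are treated 48 h with chemical, and estrone in the medium is measured by LC-MS/MS. Activity is fitted in both directions relative to DMSO controls, with chemicals diluted until MTT viability reaches at least 70%.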

A short description of test [20]: CEETOX_H295R_ANDR: CeeTox H295R High-throughput Steroidogenesis Assay for Androstenedione (ANDR) (AID 2283436). Conditions: actives raise or lower the signal. In outline: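 Medium from 48 h chemical-treated H295R adrenal cells was extracted with MTBE and androstenedione measured by LC-MS/MS. Activity was fit in both directions relative to DMSO. Cytotoxic concentrations were re-tested after dilution until MTT viability reached ≥70%.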

Structures are written as SMILES. Inconclusive results are not listed. The source made the active and inactive calls. The calls were made as follows, unless noted: active = hit-call score of the fitted dose curve at least 0.9, where 1 is the maximum; inactive = score below 0.9.

Retinoic acid receptor RXR-alpha (Homo sapiens), sequence (P19793 whole entry, looked up, the tested form may be a part): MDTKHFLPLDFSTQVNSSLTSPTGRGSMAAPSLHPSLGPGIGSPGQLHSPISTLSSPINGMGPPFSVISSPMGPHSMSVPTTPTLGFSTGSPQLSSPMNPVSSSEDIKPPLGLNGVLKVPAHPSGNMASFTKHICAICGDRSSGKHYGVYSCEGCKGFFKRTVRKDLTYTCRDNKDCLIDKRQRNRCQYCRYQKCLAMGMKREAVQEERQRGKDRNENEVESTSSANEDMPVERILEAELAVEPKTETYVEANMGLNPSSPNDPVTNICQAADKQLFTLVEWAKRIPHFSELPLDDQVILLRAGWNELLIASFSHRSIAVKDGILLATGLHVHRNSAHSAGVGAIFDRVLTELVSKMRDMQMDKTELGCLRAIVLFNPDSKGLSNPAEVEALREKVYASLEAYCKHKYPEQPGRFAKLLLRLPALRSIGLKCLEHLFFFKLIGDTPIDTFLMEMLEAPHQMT
Peroxisome proliferator-activated receptor gamma (Homo sapiens), sequence (P37231 whole entry, looked up, the tested form may be a part): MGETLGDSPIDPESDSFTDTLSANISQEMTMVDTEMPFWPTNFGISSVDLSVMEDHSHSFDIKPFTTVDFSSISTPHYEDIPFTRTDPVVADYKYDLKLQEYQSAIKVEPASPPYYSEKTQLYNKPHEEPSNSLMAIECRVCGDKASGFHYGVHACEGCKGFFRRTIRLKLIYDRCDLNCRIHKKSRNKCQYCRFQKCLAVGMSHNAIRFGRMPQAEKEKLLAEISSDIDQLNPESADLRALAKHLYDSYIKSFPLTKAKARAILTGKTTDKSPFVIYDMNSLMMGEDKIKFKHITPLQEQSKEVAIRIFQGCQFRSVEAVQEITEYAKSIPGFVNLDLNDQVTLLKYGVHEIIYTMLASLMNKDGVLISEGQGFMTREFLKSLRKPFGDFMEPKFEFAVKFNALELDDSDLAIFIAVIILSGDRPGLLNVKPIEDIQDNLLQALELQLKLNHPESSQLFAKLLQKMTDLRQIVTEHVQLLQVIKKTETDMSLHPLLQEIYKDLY
Fatty acid synthase (Homo sapiens), sequence (P49327 whole entry, looked up): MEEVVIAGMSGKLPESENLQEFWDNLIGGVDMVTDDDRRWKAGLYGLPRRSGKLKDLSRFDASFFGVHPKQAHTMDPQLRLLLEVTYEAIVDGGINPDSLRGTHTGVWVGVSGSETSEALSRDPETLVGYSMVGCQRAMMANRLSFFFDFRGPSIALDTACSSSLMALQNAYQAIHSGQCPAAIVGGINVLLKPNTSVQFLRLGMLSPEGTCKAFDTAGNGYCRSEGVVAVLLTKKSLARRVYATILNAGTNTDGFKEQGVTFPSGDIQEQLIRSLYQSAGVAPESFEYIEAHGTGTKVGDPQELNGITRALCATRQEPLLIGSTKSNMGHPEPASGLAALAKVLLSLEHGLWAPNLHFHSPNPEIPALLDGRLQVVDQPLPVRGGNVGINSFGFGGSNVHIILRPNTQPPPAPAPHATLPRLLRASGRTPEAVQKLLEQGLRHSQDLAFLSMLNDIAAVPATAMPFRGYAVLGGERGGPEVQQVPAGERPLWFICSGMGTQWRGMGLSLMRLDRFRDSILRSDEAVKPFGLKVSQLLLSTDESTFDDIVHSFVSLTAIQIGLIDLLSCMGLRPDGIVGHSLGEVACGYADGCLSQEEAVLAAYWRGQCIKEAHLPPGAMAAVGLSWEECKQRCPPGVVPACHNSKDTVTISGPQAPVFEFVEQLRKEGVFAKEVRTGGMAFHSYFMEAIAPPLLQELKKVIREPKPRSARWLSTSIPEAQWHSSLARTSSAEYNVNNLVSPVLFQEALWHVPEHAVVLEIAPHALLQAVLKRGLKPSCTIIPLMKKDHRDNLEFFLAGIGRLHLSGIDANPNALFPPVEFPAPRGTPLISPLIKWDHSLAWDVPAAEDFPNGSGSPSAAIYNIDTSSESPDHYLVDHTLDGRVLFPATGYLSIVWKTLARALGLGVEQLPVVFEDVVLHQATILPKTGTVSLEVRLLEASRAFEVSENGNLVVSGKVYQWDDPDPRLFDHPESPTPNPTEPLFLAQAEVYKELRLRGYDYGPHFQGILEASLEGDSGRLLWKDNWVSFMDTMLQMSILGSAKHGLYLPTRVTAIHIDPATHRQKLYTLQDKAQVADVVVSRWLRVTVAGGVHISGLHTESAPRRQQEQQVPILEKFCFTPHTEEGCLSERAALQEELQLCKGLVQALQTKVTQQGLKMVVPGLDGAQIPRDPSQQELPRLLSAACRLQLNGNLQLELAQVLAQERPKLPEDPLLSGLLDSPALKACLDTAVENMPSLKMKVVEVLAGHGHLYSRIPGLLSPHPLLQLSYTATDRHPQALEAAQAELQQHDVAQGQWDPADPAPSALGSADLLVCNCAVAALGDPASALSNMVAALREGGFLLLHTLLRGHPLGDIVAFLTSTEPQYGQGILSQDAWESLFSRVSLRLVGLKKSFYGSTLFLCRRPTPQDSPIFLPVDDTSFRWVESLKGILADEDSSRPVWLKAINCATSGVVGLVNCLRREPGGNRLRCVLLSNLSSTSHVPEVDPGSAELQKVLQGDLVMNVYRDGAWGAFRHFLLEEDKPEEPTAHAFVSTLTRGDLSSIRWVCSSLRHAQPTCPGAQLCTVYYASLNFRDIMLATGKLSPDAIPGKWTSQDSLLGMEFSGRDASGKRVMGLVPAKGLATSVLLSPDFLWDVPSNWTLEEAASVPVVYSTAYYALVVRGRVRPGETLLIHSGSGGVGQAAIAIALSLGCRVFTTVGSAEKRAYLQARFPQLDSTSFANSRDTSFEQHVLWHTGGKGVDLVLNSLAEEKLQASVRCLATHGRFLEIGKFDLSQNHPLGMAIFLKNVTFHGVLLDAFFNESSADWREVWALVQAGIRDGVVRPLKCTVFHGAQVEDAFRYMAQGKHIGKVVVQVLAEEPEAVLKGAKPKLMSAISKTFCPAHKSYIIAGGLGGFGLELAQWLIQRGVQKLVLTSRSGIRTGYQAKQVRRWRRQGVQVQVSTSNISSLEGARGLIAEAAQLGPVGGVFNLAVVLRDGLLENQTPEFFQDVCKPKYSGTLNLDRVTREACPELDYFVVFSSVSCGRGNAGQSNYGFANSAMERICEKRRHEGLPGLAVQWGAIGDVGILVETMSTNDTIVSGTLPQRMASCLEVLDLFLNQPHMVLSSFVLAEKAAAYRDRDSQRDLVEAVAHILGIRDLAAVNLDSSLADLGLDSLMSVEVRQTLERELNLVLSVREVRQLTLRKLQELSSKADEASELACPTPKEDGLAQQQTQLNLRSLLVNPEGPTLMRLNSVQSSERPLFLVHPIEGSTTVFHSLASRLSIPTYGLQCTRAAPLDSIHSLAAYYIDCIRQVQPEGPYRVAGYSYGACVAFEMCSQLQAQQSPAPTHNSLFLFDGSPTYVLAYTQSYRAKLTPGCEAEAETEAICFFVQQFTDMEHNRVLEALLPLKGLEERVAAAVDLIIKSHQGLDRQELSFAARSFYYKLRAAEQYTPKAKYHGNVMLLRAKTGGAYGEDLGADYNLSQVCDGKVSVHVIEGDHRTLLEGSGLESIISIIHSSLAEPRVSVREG

Take `Nc1ccc(Nc2ccccc2)cc1`: the compound was classed as inactive in test [1], in test [2], in [3], in [4], in test [5] and in [8]. Also, the compound was called inactive in [11], in [12], in test [13], in test [14], in test [15] and in test [16]. The AC50 in [6] was 83.7 µM (active); in [7], 13.9 µM (active); in [9], 65.8 µM (active); in test [10] it was 4.03 µM (active).

Consider `CCOC(=O)CC(CC(=O)OCC)(OC(C)=O)C(=O)OCC`, for which the call in test [1], in [2], in test [3], in [4], in test [12] and in test [13] was inactive. In addition, the compound was classed as inactive in test [14], in [15], in test [17] and in test [16].

Regarding `Cn1c(=O)cc(Oc2ccc(F)cc2F)c2cnc(NCC(C)(C)O)nc21`, the compound was called inactive in [2], in test [3], in test [4], in test [6], in test [7] and in test [8]. Also, the outcome in test [9], in test [10], in test [18], in test [19], in test [11] and in test [12] was inactive. Moreover, the outcome in [14], in test [15] and in test [16] was inactive. In addition, in test [5], the AC50 is 8.38 µM (active).

Regarding `COC(=O)c1ccccc1O`, the result in test [1], in test [12], in test [13], in test [15], in test [17] and in [16] was inactive.

Take `CC(C)CC(C)(O)C#CC(C)(O)CC(C)C` (centres undefined): the call in [1], in test [3], in test [4], in test [6], in [7] and in test [8] was inactive. Besides, the result in [9], in test [10], in test [11], in test [13], in test [14] and in test [15] was inactive. In addition, in [16], the compound was called inactive. For the same compound, the AC50 in test [5] is 68.2 µM (active).

`Cc1[nH]cnc1C[C@H]1CCc2c(C)c3ccccc3n2C1=O`: the outcome in test [1] and in test [15] was inactive. Further, the AC50 in [12] is 69.3 µM (active); in [16], 24.3 µM (active).

With `CCOC(=O)c1ccc(C2CCC(NC[C@H](O)COc3ccc(O)c(NS(C)(=O)=O)c3)CC2)cc1` (some centres undefined), the AC50 in test [2] is 10.4 µM (active); in [5], 2.78 µM (active); in test [6], 2.95 µM (active); in test [7], 5.6 µM (active); in [8], 9.35 µM (active); in [10], 2.84 µM (active). Besides, the AC50 in test [11] is 2.61 µM (active). Besides, the compound was classed as inactive in [3], in [4], in test [9], in [12], in [13] and in test [14]. Further, the compound was called inactive in test [15], in test [17] and in test [16].

`CN(C)c1ccc(Cc2ccc(N(C)C)cc2)cc1`: the call in test [2], in test [3], in [4], in test [5], in [6] and in test [7] was inactive. Besides, the result in test [9], in [10], in [13], in test [14], in [15] and in [17] was inactive. The call in test [16] was inactive. Besides, the AC50 in test [11] is 3.81 µM (active); in [12], 50 µM (active).

As to `O=C(O)c1cccc(N(Cc2cccnc2)c2ccc(OC(F)F)c(OC(F)F)c2)c1`, the half-maximal activity concentration (AC50) in [2] is 32.4 µM (active); in test [7] it was 7.82 µM (active); in [14] it was 0.00643 µM (active). The compound was called inactive in test [3], in test [4], in test [6], in [20], in [11] and in test [12]. The call in [15], in test [17] and in test [16] was inactive.

The values above are taken from PubChem BioAssay (EPA / NIEHS).
